For assay [1], the system named is Human papillomavirus type 1a protein E7 (residues 44-93). As to the kind of experiment: small molecules binding HPV E7 44-93 – biochemical, small-molecule microarray, residues 44-93, 635 nm fluorescence, primary screen (AID 1108).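 Also: E7 fragment applied at 1 µg/mL in TBST for 1 h at 4 C; score combines spot fluorescence with its signal to noise ratio.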 As to conditions: fluorescence 635 nm, higher = more signal.
A short description of assay [2]: hepatitis C replication reporter changes, two-sided – Huh7 cells, luciferase reporter, HCV replication inhibitor project, primary screen (AID 1109).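 Also: huh7 hepatoma cells harbouring a luciferase neomycin HCV replicon reporter; luciferase luminescence as measure of HCV replicon replication; test concentration not given here.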 As to conditions: Huh7 HCV replicon luciferase reporter, 48 h; higher = more signal. On the technique in general: In a reporter assay the amount or activity of a reporter protein is the signal.
For assay [3], the target named is Left-right determination factor 2 (Homo sapiens) (UniProt O00292). Description: small molecules binding LEFTY2 protein – biochemical, small-molecule microarray, 635 nm fluorescence scan, primary screen (AID 1110). As to conditions: higher = more signal.
Sequence of Left-right determination factor 2 (Homo sapiens) (O00292 whole entry, looked up): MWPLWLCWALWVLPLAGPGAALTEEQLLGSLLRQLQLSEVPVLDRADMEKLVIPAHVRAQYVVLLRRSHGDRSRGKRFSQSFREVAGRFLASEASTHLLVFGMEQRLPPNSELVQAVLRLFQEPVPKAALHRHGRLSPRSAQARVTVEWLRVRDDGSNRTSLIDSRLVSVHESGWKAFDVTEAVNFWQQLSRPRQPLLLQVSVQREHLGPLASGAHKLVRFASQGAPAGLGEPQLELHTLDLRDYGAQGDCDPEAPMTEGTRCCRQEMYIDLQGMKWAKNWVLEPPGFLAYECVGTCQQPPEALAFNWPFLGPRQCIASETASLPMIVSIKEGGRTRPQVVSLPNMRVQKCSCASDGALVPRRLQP
The target of assay [4] is Calmodulin-1 (Homo sapiens) (UniProt P0DP23). Description: small molecules binding calmodulin-1 with EGTA – biochemical, small-molecule microarray, Cy5-labelled CALM1, profiling panel (AID 1111).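 Also: labelled calmodulin applied in Tris saline Tween buffer holding calcium plus EGTA and DTT.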 As to conditions: Cy5-CALM1 binding fluorescence, higher = more signal.
For assay [5] the target is unchanged. Description: small molecules binding Ca-loaded calmodulin-1 – biochemical, small-molecule microarray, Cy5-labelled CALM1, plus calcium, artefact control for SMM control-protein annotation, profiling panel (AID 1112).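 Also: score merges spot fluorescence with signal to noise from triplicate slides.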 As to conditions: Cy5-CALM1 binding fluorescence, higher = more signal.
A short description of assay [6]: probe aWnt5a binding to arrayed compounds – biochemical, biotinylated probe, 635/667 nm fluorescence, primary screen (AID 1113).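 Also: score merges 667 nm fluorescence intensity with signal-to-noise per printed feature.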 As to conditions: small-molecule microarray, higher = more signal.
Assay [7] in a line: probe aShh binding to arrayed compounds – biochemical, biotinylated probe, 635/667 nm fluorescence, primary screen (AID 1114).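 Also: probe is biotin-labelled aShh protein from a stem cell growth factor screen; measures binding of labelled protein to compounds printed on the slide; score merges feature fluorescence at 667 nm with signal-to-noise.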 As to conditions: small-molecule microarray, higher = more signal.
Assay [8] in a line: probe aNog binding to arrayed compounds – biochemical, biotinylated probe, 635/667 nm fluorescence, primary screen (AID 1115).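 Also: probe is biotinylated aNog protein used at 0.15 µg/mL for 1 h at 4 C; z-score combines 667 nm fluorescence of each spot with its signal to noise.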 As to conditions: small-molecule microarray, higher = more signal.
Assay [9] has as its target Torsin-1A-interacting protein 1 (Homo sapiens) (UniProt Q5JTV8). Description: compound microarray binding of lysate hLAP1 – cell lysate, small-molecule microarray, COS7 lysate, 635/667 nm fluorescence, primary screen (AID 1116). As to conditions: 635 nm fluorescence, higher = more signal.
The target in assay [10] is Alpha-bungarotoxin (Bungarus multicinctus) (UniProt P60615). Description: compounds binding labelled alpha-BTX control protein – biochemical, small-molecule microarray, Alexa647 label, 635/667 nm fluorescence, artefact control for SMM control protein annotation, profiling panel (AID 1117). As to conditions: alpha-BTX-A647 binding fluorescence, higher = more signal.
Sequence of Alpha-bungarotoxin (Bungarus multicinctus) (P60615 whole entry, looked up): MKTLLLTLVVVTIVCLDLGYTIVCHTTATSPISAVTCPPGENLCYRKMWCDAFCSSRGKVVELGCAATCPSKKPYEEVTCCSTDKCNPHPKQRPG

Sequence of Torsin-1A-interacting protein 1 (Homo sapiens) (Q5JTV8 whole entry, looked up): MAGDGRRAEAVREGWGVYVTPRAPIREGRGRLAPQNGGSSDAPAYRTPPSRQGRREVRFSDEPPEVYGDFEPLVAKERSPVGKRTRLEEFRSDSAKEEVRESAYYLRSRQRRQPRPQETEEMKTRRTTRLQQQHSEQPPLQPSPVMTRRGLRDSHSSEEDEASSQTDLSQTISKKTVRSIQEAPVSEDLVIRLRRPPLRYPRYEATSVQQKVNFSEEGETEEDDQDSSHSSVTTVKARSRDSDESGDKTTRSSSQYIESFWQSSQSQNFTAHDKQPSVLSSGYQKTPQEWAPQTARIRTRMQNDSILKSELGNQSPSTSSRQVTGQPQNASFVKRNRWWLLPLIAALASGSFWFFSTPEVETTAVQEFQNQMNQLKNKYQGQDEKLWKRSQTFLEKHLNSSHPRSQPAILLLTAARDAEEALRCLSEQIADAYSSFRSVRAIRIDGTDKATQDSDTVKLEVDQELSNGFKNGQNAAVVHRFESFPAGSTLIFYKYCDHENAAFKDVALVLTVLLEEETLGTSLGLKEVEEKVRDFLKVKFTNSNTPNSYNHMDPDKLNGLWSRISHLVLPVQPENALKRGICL

In the case of `CC[C@H]1C2=C3C(CC[C@H]4C(OCc5ccc(F)cc5C(F)(F)F)OC[C@](C)([C@@H]34)N(C(=O)OC(C)(C)C)C2)C(COC(C)=O)C1COC(C)=O` (stereo not given in full), the composite z-score was 1.35 in assay [1]; -0.747 in assay [3]; 1.97 in [4]; 1.15 in assay [5]; 0.24 in [6]; 1.15 in assay [7]. Besides, the composite z-score in assay [8] is -0.313; in [9], 0.0366; in [10], 0.729. In assay [2], the z-score was -0.567.
On to `CN1C2C=C(c3ccc(CO)cc3)C(C3C(=O)N(C(N)=O)C(=O)C32)C1C1CC1` (stereo not given), for which the composite z-score in assay [1] is 0.249; in assay [3], -0.423; in [4], -0.273; in assay [5], -0.915; in [6], -0.176; in [7], -0.229. The results for the composite z-score in assay [8], in assay [9] and in [10] were -0.226, 0.192 and 0.334, respectively. In assay [2], this molecule yielded a z-score of -0.31.
Regarding `COC(=O)[C@]1(Cc2ccccc2CN=[N+]=[N-])N=C(c2ccc(OCCCO)cc2)O[C@@H]1c1ccccc1N=[N+]=[N-]`, the composite z-score was -0.131 in [1]; -0.0976 in [3]; -0.0209 in [4]; -0.307 in [5]; -0.0346 in [6]; -0.018 in assay [7]. For the same molecule, the composite z-score in assay [8] was determined as 1.03; in assay [9], 0.963; in [10], 0.37. Also, the z-score in [2] was -2.65.
For the molecule `O=C1O[C@H](c2ccccc2)[C@H](c2ccccc2)N2[C@H]1[C@@H](C(=O)N1CCCCCCC1)[C@]1(C(=O)Nc3ccc(C#CCCO)cc31)[C@H]2c1ccc(O)cc1`, the composite z-score in assay [1] was determined as 1.52; in assay [3], 1.69; in assay [4] it was 3.02; in [5], 1.75; in [6], 1.62; in assay [7], 2.01. Also, the composite z-score in [8] is 0.939; in assay [9] it was 5.54; in assay [10], 4.23. Also, the z-score in [2] was -0.637.
As for `O=C1O[C@@H](c2ccccc2)[C@@H](c2ccccc2)N2[C@@H](c3ccccc3OCCO)[C@]3(C(=O)Nc4ccc(C#CC5(O)CCCCCC5)cc43)[C@@H](C(=O)N3CCCCCCC3)[C@H]12`, the composite z-score stood at 1.61 in assay [1]; 1.87 in [3]; 3.06 in assay [4]; 1.82 in assay [5]; 1.65 in assay [6]; 3.04 in assay [7]. In addition, the values for the composite z-score in [8], in assay [9] and in [10] were 3.8, 5.6 and 4.54, respectively. The molecule further gave a z-score in assay [2] of -2.22.
Consider `COc1cc(Cc2cc3c(c(CCc4ccccc4)n2)[Si](C(C)C)(C(C)C)O[C@H]3c2ccccc2)cc(OC)c1OC`, for which the composite z-score was -1.18 in assay [1]; 0.151 in [3]; -0.448 in assay [4]; -0.425 in [5]; -0.0107 in [6]; -0.138 in [7]. For the same molecule, the results for the composite z-score in assay [8], in assay [9] and in [10] were -0.0827, 0.415 and 0.537, respectively. This molecule also had a z-score in assay [2] of -2.37.
In the case of `CCCC[C@@H](O)C1=C(C)Cn2c(=O)n(-c3ccccc3)c(=O)n2[C@H]1CO`, the composite z-score in [1] is -0.867; in assay [3], 0.0031; in [4] it was -0.737; in assay [5], -0.122; in assay [6], -0.117; in assay [7], -0.221. Also, the composite z-score is 0.115 in assay [8], 0.105 in assay [9] and -0.409 in [10]. In [2], this molecule gave a z-score of 0.384.
Take `COCCOC(=O)N1C(=O)[C@@]2(c3cc(C#CCNC(N)=O)ccc31)[C@H](C(N)=O)[C@H]1C(=O)O[C@H](c3ccccc3)[C@H](c3ccccc3)N1[C@@H]2c1ccc(O)cc1`: the composite z-score is -0.109 in assay [1]; -0.0417 in assay [3]; 0.062 in assay [4]; 0.662 in assay [5]; -0.0384 in assay [6]; 0.288 in [7]. Moreover, the composite z-score is -0.0245 in assay [8], 0.0743 in assay [9] and -0.285 in [10]. The z-score in assay [2] amounted to 0.494.
Consider `C=C(COC)C(=O)CC[C@@H](OC(=O)c1ccccc1-c1ccccc1C(=O)O)c1ccccc1OCCO`, for which the composite z-score in [1] is 0.933; in assay [3], 0.585; in assay [4], -0.537; in [5], -1.2; in [6], -0.232; in assay [7] it was -0.17. For the same molecule, the composite z-score in assay [8] was 0.153; in assay [9], 3.7; in assay [10], -0.217. The molecule also had a z-score in assay [2] of -1.91.
Take `COC(=O)[C@@]1(Cc2ccc(F)cc2)[C@H]2c3cc(C(=O)N4CCCC4)n(Cc4ccc(C(F)(F)F)nc4)c3C[C@H]2CN1C(=O)c1ccccc1`: the composite z-score was 1.18 in assay [1]; 0.0089 in assay [3]; 2.16 in [4]; 0.557 in assay [5]; 0.106 in [6]; -0.382 in [7]. Further, the composite z-score in assay [8] was -1.06; in [9] it was 0.873; in assay [10], 0.615. The same molecule came in with a z-score in assay [2] of -2.15.
In the case of `COc1ccc(C(=O)Nc2ccc(CN3C(=O)[C@@]4(O[C@@H](CC(=O)N(CCO)Cc5ccccc5)[C@H]([Si](C)(C)c5ccc(OC)cc5)[C@H]4C)c4ccccc43)cc2)cc1`, the composite z-score in assay [1] was -0.471; in assay [3] it was 0.444; in [4] it was 0.655; in [5], -0.0779; in assay [6], -0.14; in assay [7] it was -0.341. For the same molecule, the composite z-score was -0.31 in [8], 0.121 in [9] and 0.331 in assay [10]. In assay [2], this molecule gave a z-score of -3.92.
Consider `O=C1O[C@@H](c2ccccc2)[C@@H](c2ccccc2)N2[C@@H](c3ccc(OCCO)cc3)[C@]3(C(=O)Nc4ccc(C#CC5=CCCCC5)cc43)[C@@H](C(=O)Nc3nc4ccccc4s3)[C@H]12`, for which the composite z-score was 0.597 in assay [1]; -0.005 in [3]; 0.516 in [4]; -0.188 in assay [5]; 0.0243 in [6]; -0.708 in assay [7]. The results for the composite z-score in [8], in [9] and in assay [10] were 0.704, 0.0065 and 0.4, respectively. For the same molecule, in [2], the z-score was -1.88.
Consider `C=C[C@@H](CO)NS(=O)(=O)c1ccc(Br)cc1`, for which the composite z-score in assay [1] was -1.71; in [3], -0.671; in assay [4] it was -1.05; in assay [5], -0.453; in assay [6] it was -0.208; in assay [7], -0.153. For the same molecule, the composite z-score in [8] was -0.158; in assay [9], 0.127; in [10] it was -0.796. Besides, the z-score in [2] is 0.0931.
Regarding `CC(C)Cc1ccc(CN2CC[C@@H](NC(=O)c3ccccc3)C2)cc1`, the composite z-score is -0.979 in assay [1]; 0.0756 in assay [3]; -0.816 in assay [4]; -0.524 in [5]; -0.159 in assay [6]; -0.345 in assay [7]. For the same molecule, the composite z-score in assay [8] is -0.367; in assay [9] it was 0.367; in assay [10] it was 1.01. This molecule came in with a z-score in assay [2] of -4.02.
For `O=C1C2C=CC(C(O)c3ccccn3)N(Nc3ccc([N+](=O)[O-])cc3)C2C(=O)N1c1ccccc1` (stereo not given), the composite z-score in [1] is 0.0529; in assay [3], 0.335; in assay [4], 2.02; in assay [5], 0.897; in [6], -0.0799; in assay [7] it was 0.184. Moreover, the results for the composite z-score in assay [8], in assay [9] and in [10] were 0.479, 0.958 and 1.11, respectively. Besides, in assay [2], the z-score is -0.35.
Take `C=C[C@H](C)[C@@H](OC(=O)Nc1ccc(SC)cc1)c1ccc(OCCO)cc1`: the composite z-score in [1] was 1.3; in assay [3] it was -0.396; in [4], 0.19; in [5], 0.601; in [6], -0.0792; in [7] it was -0.0643. Moreover, the composite z-score in [8] was 0.958; in assay [9], 0.248; in assay [10], 0.438. In addition, the z-score in assay [2] was -0.931.
With `[N-]=[N+]=NCc1ccccc1[C@H]1OC(c2ccc(OCCCO)cc2)=N[C@@]1(Cc1ccccc1N=[N+]=[N-])C(=O)N1CCOCC1`, the composite z-score in assay [1] was 1.39; in assay [3] it was -0.267; in [4], 1.86; in assay [5], 0.642; in [6], 0.0115; in assay [7] it was 0.539. Moreover, the values for the composite z-score in assay [8], in assay [9] and in assay [10] were 1.44, 0.506 and 1.4, respectively. Moreover, in assay [2], the z-score is -2.2.

Values taken from PubChem BioAssay.
